Measurements as given in PubChem BioAssay (NCATS).
Records with an inconclusive call do not appear. Calls of active or inactive are those of the source. Calls come from the whole dose curve; as a rule, active = well fitted inhibition curve with a large enough effect; inconclusive = small, poorly fitted or top-dose-only effect; inactive = flat fitted curve, though single readings scatter.

Columns and labels:
Assay in all cases: qHTS profiling for inhibitors of Plasmodium falciparum proliferation (AID 504749); note: nearly all actives have a fitted effect of over 60% in size
Settings in all cases: P. falciparum in erythrocytes, SYBR Green DNA, 72 h; series mostly up to 28.7 µM
AA1029 = test system: AA1029
How it was run: (§1)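 SYBR Green fluorescence of parasite DNA, read after lysis and overnight dark incubation, measured growth over 72 h in erythrocyte culture at 0.3% parasitemia and 2.5% hematocrit. Data normalised to DMSO and 0.29 uM artemisinin, with plate-drift correction.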

C2A = test system: C2A
How it was run: as §1

CP211 = test system: CP211
How it was run: as §1

CP215 = test system: CP215
How it was run: as §1

CP217 = test system: CP217
How it was run: as §1

CP250 = test system: CP250
How it was run: as §1

CP252 = test system: CP252
How it was run: as §1

CP256 = test system: CP256
How it was run: as §1

CP269 = test system: CP269
How it was run: as §1

CP315 = test system: CP315
How it was run: as §1

CP325 = test system: CP325
How it was run: as §1

CP329 = test system: CP329
How it was run: as §1

DIV17 = test system: DIV17
How it was run: as §1

FAB9 = test system: FAB9
How it was run: as §1

JCK = test system: JCK
How it was run: as §1

N140 = test system: N140
How it was run: as §1

P93_24 = test system: P93_24
How it was run: as §1

PC49 = test system: PC49
How it was run: as §1

SC27B = test system: SC27B
How it was run: as §1

TAB165 = test system: TAB165
How it was run: as §1

Measured: Potency

CO[C@H]1[C@@H](O)CC(OC2[C@@H](O)CC(OC3[C@@H](O)C[C@H](OC4CC[C@@]5(C)C(CCC6C5CC(O)[C@]5(C)[C@H](C7=CC(=O)OC7)CCC65O)C4)O[C@@H]3C)O[C@@H]2C)O[C@@H]1C (stereo not given in full)
inactive: all assays above
